Hits are enriched below; roughly 1.4% of the tested compounds scored in any of these assays.
Vaccinia mCherry: inhibitors of vaccinia virus infection (mCherry reporter signal). Vaccinia virus mCherry reporter infection, fluorescence. Potency, µM (doses to about 36.5 µM), for inactives: at the top dose activity change, negative = inhibition, actives largely listed as inhibitors. actives 0.63% (n = 310,000); calls by dose curve; tested in A549 cells; further: potency means the concentration at half of the fitted maximal effect; on the % scale 0 is the no-effect control and ±100 the full control effect; nearly all actives have a fitted effect of over 35% in size
AMA1-RON2 inh: disrupts binding of P. falciparum AMA1 to RON2; AlphaScreen AMA1-biotinylated RON2 peptide binding; Potency, µM (titrated, usually from 58.2 µM), for the others: top-dose activity change, negative = inhibition, hits mostly inhibitors; actives 0.2% (n = 360,000);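 further: potency means the concentration at half of the fitted maximal effect; 0% = vehicle wells and -100% = peptide control; nearly all actives have a fitted effect of over 45% in size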
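AMA1 (3D7) with his tag at 25 nM final met compounds first, then biotinylated RON2 peptide at 25 nM; detection used donor plus acceptor beads, 10 µg/mL apiece, read by AlphaScreen after 30 min at room temperature.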
AmpC inh no detg: inhibitors of E. coli AmpC beta-lactamase without detergent; Potency, µM (titrated, usually from 57.1 µM), inactives show at the highest dose activity change, negative = inhibition, actives largely listed as inhibitors; actives 0.52% (n = 330,000); AmpC nitrocefin hydrolysis, absorbance 480 nm, 0.0001% Triton;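 further: potency means the concentration at half of the fitted maximal effect; plate controls were no compound for no effect and no enzyme for full effect; nearly all actives have a fitted effect of over 20% in size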
Target sequence (P00811 whole entry, looked up): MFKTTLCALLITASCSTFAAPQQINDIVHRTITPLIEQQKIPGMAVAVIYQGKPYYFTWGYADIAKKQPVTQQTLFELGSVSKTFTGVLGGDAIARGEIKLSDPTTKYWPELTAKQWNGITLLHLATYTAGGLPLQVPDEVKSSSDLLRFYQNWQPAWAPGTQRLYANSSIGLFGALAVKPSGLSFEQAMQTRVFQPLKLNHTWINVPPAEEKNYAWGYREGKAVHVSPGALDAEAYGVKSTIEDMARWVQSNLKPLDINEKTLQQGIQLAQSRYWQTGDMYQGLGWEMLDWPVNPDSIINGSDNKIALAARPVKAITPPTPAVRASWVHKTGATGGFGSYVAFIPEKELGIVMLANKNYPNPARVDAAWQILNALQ
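20 mM phosphate pH 7.0 + 0.01% (detergent screen) or 0.0001% Triton X-100; 5.3 nM AmpC reagent; cpd preinc 15 min RT; nitrocefin (800 uM stock) to start; A480 q20 s × 4 min; Activity was normalised to no-enzyme and no-compound control wells.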
Vaccinia Venus: inhibitors of vaccinia virus (Venus reporter). Vaccinia virus Venus reporter expression, fluorescence. Potency, µM (highest dose often 36.5 µM), for the others: at the highest dose activity change, negative = inhibition, actives largely listed as inhibitors. actives 0.46% (n = 330,000). AID 720580; calls by dose curve; tested in A549 cells; further: potency means the concentration at half of the fitted maximal effect; on the % scale 0 is the no-effect control and ±100 the full control effect; nearly all actives have a fitted effect of over 30% in size
AmpC detergent: blocks E. coli AmpC beta-lactamase in detergent assay. AmpC hydrolysis of nitrocefin, absorbance 480 nm, 0.01% Triton. Potency, µM (top dose mostly 114 µM), without a hit: at the top dose activity change, negative = inhibition, usual class: inhibitors. actives 0.041% (n = 370,000). AID 485294;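 further: potency means the concentration at half of the fitted maximal effect; 0% = no-compound wells and -100% = no-enzyme wells; nearly all actives have a fitted effect of over 25% in size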
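20 mM phosphate pH 7.0 + 0.01% (detergent screen) or 0.0001% Triton X-100; 5.3 nM AmpC reagent; cpd preinc 15 min RT; nitrocefin (800 uM stock) to start; A480 q20 s × 4 min; Activity was normalised to no-enzyme and no-compound control wells.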
SARS PLpro yeast-1: inhibitors of SARS-CoV papain-like protease in yeast; actives 0.19% (n = 330,000); S. cerevisiae expressing SARS-CoV PLpro, growth rescue; Potency, µM (highest dose often 32.9 µM), for inactives: at the top dose activity, positive = growth rescue, usual class: activators; calls by dose curve; further: potency means the concentration at half of the fitted maximal effect; 0% is about no effect; nearly all actives have a fitted effect of over 55% in size
SARS PLpro yeast-2: Inhibits SARS-CoV PLP in yeast, hit validation | shares compounds with SARS PLpro yeast-1 | yeast expressing SARS-CoV PLpro, growth phenotype rescue | calls only | actives 19% (n = 1,000); call rule not given here
Numbers without * were called inactive; i = inactive; ? = inconclusive; nt = no result given; + = active, no number; [ ] = dose if it differs, or a comment. Unless noted, the call rests on the fitted dose curve; in most records, active means well fitted curve in the direction sought with a large enough effect; inconclusive means small, poorly fitted or top-dose-only effect, or another doubt; inactive means no such curve, though single readings can be large; an effect the other way counts as inactive or inconclusive.

SMILES	Vaccinia mCherry	AMA1-RON2 inh	AmpC inh no detg	Vaccinia Venus	AmpC detergent	SARS PLpro yeast-1	SARS PLpro yeast-2
CC1CN(S(=O)(=O)c2ccc(C(=O)Nc3ccc(S(=O)(=O)Nc4nccs4)cc3)cc2)CC(C)O1 (stereo not drawn)	-13%	0%	-36%	-5%	-9%	-5%	nt
Cc1snc(SCc2ccc(F)cc2)c1C#N	-6%	0%	-24%	-10%	-6%	-5%	nt
Cc1cn2cc(CNC(=O)CN3Cc4ccccc4OC(c4ccccc4F)C3)nc2s1 (stereo not drawn)	-25%	nt	nt	-16%	nt	nt	nt
CC1=C(C(=O)Nc2cc(C)cc(C)c2)C2(CCCCC2)OC1=O	-8%	nt	nt	-8%	-1%	nt	nt
COc1ccc(-c2csc(NC(C)=O)n2)cc1OC	-27%	6%	-10%	?	?	-4%	nt
O=C(CSc1nnc(-c2cccnc2)s1)Nc1ccccc1	-3%	-3%	-4%	5%	7%	?	+
CCOC(=O)N1CCN(S(=O)(=O)c2ccc(C(=O)NNc3nc4c(C)cccc4s3)cc2)CC1	-10%	96%	-22%	-20%	?	7.9µM*	+
CCN1C(=O)[C@H]2[C@H]3CN=C(SCC(=O)c4ccccc4)N3[C@@](C)(C(=O)OC)[C@H]2C1=O	-20%	106%	-15%	-7%	nt	nt	i
Oc1ccc(C2C(c3ccccc3)=NN=C(c3ccccc3F)N2O)c(O)c1 (stereo not drawn)	-10%	9%	?	-10%	?	21%	nt
Cc1cccc(C2NC(c3cccc(C)c3)C([N+](=O)[O-])C(C)(C)C2[N+](=O)[O-])c1 (stereo not drawn)	-8%	-15%	-22%	-8%	-2%	?	i
CC(C)(C)C1CCc2c(sc(NC(=O)CCC(=O)O)c2C(=O)Nc2ccccc2C(F)(F)F)C1 (stereo not drawn)	4%[7.34 µM]	nt	nt	-1%[7.34 µM]	-15%	nt	nt
CN1CCN(c2ccc(NC(=O)COc3cccc4ccccc34)cc2)CC1	?	-18%	68%	4%	-8%	-6%	nt
Cn1c(=O)n(C)c2cc(NC(=O)CCl)ccc21	nt	-5%	-4%	nt	?	10µM*	+
CCCCn1c(N)c(N(CC)C(=O)c2cc(S(=O)(=O)N3CCCCCC3)ccc2OC)c(=O)[nH]c1=O	-10%	12%	-15%	-16%	-17%	?	i
COc1ccc(C(=O)Nc2ncccc2C)cc1S(=O)(=O)N1CCCc2ccccc21	-17%	-5%	-13%	-11%	-16%	-1%	nt
S=C(NCCc1ccccc1)N/N=C/c1cccs1	nt	46%	nt	nt	nt	nt	nt
O=C(NNC(=O)c1cc(Cl)ccc1O)c1cccc(S(=O)(=O)N2CCOCC2)c1	-15%	61%	-22%	-3%	-18%	?	+
CN(C)Cc1cc(C(C)(C)c2cc(CN(C)C)c(O)c(CN(C)C)c2)cc(CN(C)C)c1O	nt	2%	-5%	nt	?	13µM*	i
COC(=O)C1=C(c2ccc(-c3ccccc3)c(F)c2)C[C@@H]2CC[C@H]1N2C(=O)NC1CC1	-21%	-3%	162%	-29%	9%	?	i
Cc1occc1C(=O)N/N=C/c1ccc(Cl)c([N+](=O)[O-])c1	-20%	-13%	-18%	-25%	-2%	?	?
O=C1C=C(N2CC2)c2ccccc2C1=O	?	?	nt	-5%	nt	nt	nt
COc1ccc2nc(/C(C#N)=C\c3ccc(Oc4ccc([N+](=O)[O-])cn4)cc3)[nH]c2c1	i	41%	?	2%	-4%	7%	nt
O=C(CNC(=O)c1ccco1)OC(C(=O)c1ccccc1)c1ccccc1 (stereo not drawn)	nt	-4%	-41%	-18%	-11%	?	i
C[C@@H]1O[C@@H](O[C@H]2C[C@@H](O)[C@]3(CO)[C@@H]4C(CC[C@]3(O)C2)[C@@]2(O)CC[C@H](C3=CC(=O)OC3)[C@@]2(C)C[C@H]4O)[C@H](O)[C@H](O)[C@H]1O (stereo partly drawn)	-11%	nt	nt	-9%	nt	nt	nt
Cc1nnsc1C(=O)N/N=C/c1ccccc1	-7%	-2%	5%	9%	-3%	-32%	nt
SMILES	Vaccinia mCherry	AMA1-RON2 inh	AmpC inh no detg	Vaccinia Venus	AmpC detergent	SARS PLpro yeast-1	SARS PLpro yeast-2
C(=C1c2ccccc2Oc2ccccc21)c1ccccc1	-13%	nt	nt	-9%	nt	nt	nt
COc1ccc(CNC(=O)c2cnn(-c3ncc4c(n3)-c3ccccc3CC4)c2C)cc1OC	-25%	nt	nt	-11%	nt	nt	nt
O=C(Cn1c(NCCO)nc2ccccc21)NCCc1ccc(F)cc1	nt	35%	6%	-5%	-7%	?	i
CCCC(=O)Nc1nc2c(s1)COc1ccccc1-2	-26%	-2%	-22%	-26%	-6%	-16%	nt
C/C(=N\NC(=O)c1cc(-c2cccnc2)nc2ccccc12)c1ccccc1O	?	64%	6%	?	-21%	10µM*	+
Cc1cc(/C=N/NC(N)=S)c(C)n1-c1ccc(Cl)cc1	nt	28%	-42%	nt	-1%	11µM*	i
O=C(Cn1c(CO)nc2ccccc21)NCCc1ccc(F)cc1	i	0%	2%	-6%	0%	3%	nt
Cc1cc(/C=N/n2c(COc3ccccc3)nc3ccccc3c2=O)c(O)c([N+](=O)[O-])c1	28µM*	?	20µM*	?	?	2.5µM*	+
COc1ccc(C(Nc2ccccn2)c2oc(CO)cc(=O)c2O)cc1 (stereo not drawn)	i	-11%	-15%	4%	?	11µM*	i
COC(=O)CCCn1c(C)cc(C(=O)CCl)c1C	?	-1%	-6%	?	5%	11µM*	+
CN(C)CCCN(C(=O)c1ccc(S(=O)(=O)N(C)C2CCCCC2)cc1)c1nc2ccc(F)cc2s1	i	-11%	151%	-19%	0%	-1%	nt
Cc1ccc(NC(=S)Nc2ccc3cn[nH]c3c2)cc1C	nt	-2%	-18%	nt	-13%	2.5µM*	?
CC(C)C1CC(CCNCc2ccc(N(C)C)cc2)(c2ccccc2)CCO1 (stereo not drawn)	?	?	2%	1%	-4%	3%	nt
CC(NC(=O)NC1CCCCC1)C(c1cccs1)N1CCN(C)CC1 (stereo not drawn)	-10%	3%	-3%	2%	?	1%	nt
CC(O)CC(=O)NOCc1ccccc1 (stereo not drawn)	i	-10%	-17%	-11%	nt	?	i
CC(=O)N/C(=C/c1ccccc1)C(=O)NC(Cc1ccccc1)C(=O)O (stereo not drawn)	-8%	-18%	-8%	-4%	2%	?	i
NC(=S)N/N=C/c1ccccc1	5.6µM*	45%	-11%	?	-2%	2.5µM*	+
COc1ccc(Cl)cc1NC(=O)CN(C)S(=O)(=O)c1cccs1	17%	-2%	-14%	-14%	-3%	-1%	nt
O=C(CCn1c(=O)oc2ccccc21)NC1=NCCS1	-3%	-12%	-13%	-9%	-1%	?	i

High-throughput results: PubChem, National Center for Advancing Translational Sciences (NCATS)
